About 83,000 compounds went through this panel and 20% of them were active in at least one assay; those are over-represented in the sample as a whole.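 Negative percent growth values reflect cell death: -40 means 40% of the cells present at the start died, and -100 means all died.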 A number with no mark means an inactive call. Calls of active or inactive are those of the source. How the source made its calls: active means growth percent below 10; inactive means the rest.

One assay has as its system MALME-3M melanoma. Nature of the assay: NCI-60 one-dose screen, 48 h (100 = growth as untreated, 0 = no growth, -100 = all killed). Particulars: 10 µM unless noted.
Consider `C/C=C(\C)C(C(=O)NC1CCCCC1)N(C(=O)C1CCc2cc(F)ccc2O1)c1ccc(Cl)cc1` (stereo not drawn), for which the growth was 109%.

For the compound `N=C(N)c1ccc(-c2cc(Cl)cc(Cl)c2)cn1`, the growth was 95.8%.

For the compound `COc1ccc(-c2cc(-c3ccccc3)nc(SCCCC(=O)NO)n2)cc1OC`, the growth was -3.72% (active).

As to `CCC(C)/C(=C\C#N)NCCCN/C(=C/C#N)C(C)CC` (stereo not drawn), the growth is 108%.

On to `CC1=C(C#N)C(=O)NC(C)C1` (stereo not drawn), for which the growth is 102%.

Consider `COc1cccc(/C=C2\Oc3cc(OCCCN4CCCC4)ccc3C2=O)c1OC`, for which the growth is 94%.

Regarding `COc1cc(C2C3=C(COC3=O)Nc3cc4c(cc32)CCC4)cc2c1OCO2` (stereo not drawn), the growth was 60%.

For `CCN(CC)c1ccc(/C=C2\Oc3ccc(O)c(I)c3C2=O)cc1`, the growth is 63.4%.

Consider `C=C(C)[C@@H]1CC[C@]2(C(=O)O)CC[C@]3(C)[C@H](CC[C@@H]4[C@@]5(C)C[C@@H](CC#Cc6ccc(C(F)(F)F)cc6)[C@H](O)C(C)(C)[C@@H]5CC[C@]43C)[C@@H]12`, for which the growth is -43.3% (active).

As to `COc1ccc2c(c1)[nH]c(=O)c1c3cccc(F)c3cn21`, the growth is 50.9%.

As to `CCOC(=O)C1=C(C)NC(C)=C(C(=O)OCC)C1(C)C`, the growth is 111%.

With `COc1cccc(/C=C/C(=O)Nc2cc(OC)c3c(c2)OCO3)c1`, the growth is 96.4%.

On to `COc1cccc(-c2nc3sccn3c2-c2ccnc(NCCCNS(=O)(=O)c3ccc(F)cc3)c2)c1`, for which the growth was 39.6%.

Take `COc1ccc(S(=O)(=O)Nc2cc(/C=C\c3cc(OC)c(OC)c(OC)c3)cc(OC)c2OC)cc1`: the growth was 81.5%.

For the compound `Cc1ccc(C(=O)NCCCNc2nccc(-n3ccc4cccnc43)n2)cc1`, the growth was 111%.

`N/C(=N\C(N)=N\c1nc2ccccc2s1)c1ccncc1`: the growth is 81.5%.

In the case of `COC(=O)c1nc(-c2ccccc2)oc1S(=O)(=O)N1CCN(c2cccc(Cl)c2)CC1`, the growth is 100%.

For `CCCCCCCCC(C)OC(=O)c1nn(C(C)=O)c2ccccc12` (stereo not drawn), the growth is 106%.

On to `Cc1ccc(N2CCN(C(C)C(N)=O)CC2)cc1` (stereo not drawn), for which the growth was 107%.

In the case of `COc1ccc(S(=O)(=O)NCCCNc2nccc(-c3c(-c4cccc([N+](=O)[O-])c4)nc4sccn34)n2)cc1`, the growth was 58%.

With `COc1ccc(-n2c(=S)sc3c(Cl)nc(C)nc32)c(OC)c1`, the growth is 80.2%.

Turning to `N[C@@H]1CCN(C(=O)c2cc3cc(Cl)c(F)c(F)c3[nH]2)C1`, the growth is 97.8%.

Turning to `C=C[C@@H]1C[C@@H]2Cc3cc(F)ccc3N1O2`, the growth is 170%.

In the case of `CCCCN(CCCC)C(=O)CC`, the growth was 124%.

As for `CC12CCC3C4(C)COC(c5ccco5)OC4CCC3(C)C1CC(C1=CCOC1=O)O2` (stereo not drawn), the growth was 98.5%.

On to `CCCCN(CCCC)C(=N)c1ccnc2ccccc12`, for which the growth was 98.8%.

On to `C=C1C(=O)O[C@H]2[C@H]1CC/C(Cn1cc(CNC(=O)c3cc4ccccc4[nH]3)nn1)=C\CC[C@@]1(C)O[C@@H]21`, for which the growth was 0.0965% (active).

Turning to `NC(=O)CCCN1C/C(=C\c2ccccc2)C(=O)c2ccccc21`, the growth is 105%.

With `COc1cc(/C=C/C(=O)N2CCN(C(=O)/C=C/c3cc(OC)c(OC)c(OC)c3)CC2)cc(OC)c1OC`, the growth is 127%.

Regarding `COc1ccc(Nc2ncccc2C(=O)NCc2cn(Cc3cccc(Oc4ccccc4)c3)nn2)cc1`, the growth was 41.4%.

In the case of `c1ccc(-c2nnc(-c3ccccn3)s2)nc1`, the growth was 86.3%.

Take `C=C1CCC2C(C)(CO)C(O)CCC2(C)C1CC(NCc1ccccc1)C1=CCOC1=O` (stereo not drawn): the growth was 100%.

For `CCCCCCCCCCCC(=O)NCCC[N+](C)(C)CC(=O)[O-]`, the growth is 108%.

Consider `CC(C)CSc1nc(NN)c(C#N)c(-c2ccc(F)cc2)n1`, for which the growth is 95.5%.

With `O=c1[nH]c(-c2ccccc2)nc(CN2CCCCC2)c1O`, the growth was 128%.

With `Cc1ccc(S(=O)(=O)Nc2c(Br)cc(Br)cc2C(N)=O)cc1`, the growth is 87.4%.

For the compound `Nc1nc(-c2ccccc2)c(CCCOc2ccc(NC(=O)CBr)cc2)c(=O)[nH]1`, the growth was 123%.

Turning to `Nc1cccc(-c2nc3sccn3c2-c2ccnc(NCCNS(=O)(=O)c3ccc(C(F)(F)F)cc3)n2)c1`, the growth was 42.1%.

With `Cc1ccc(-c2nc(C#N)c(S(=O)(=O)n3nc(-c4ccccc4)cc3N)o2)cc1`, the growth was -34.9% (active).

The test system of the next assay is MDA-MB-231 breast. The description is as above. Particulars: 10 µM unless noted.
Take `C/C=C(\C)C(C(=O)NC1CCCCC1)N(C(=O)C1CCc2cc(F)ccc2O1)c1ccc(Cl)cc1` (stereo not drawn): the growth was 103%.

Consider `N=C(N)c1ccc(-c2cc(Cl)cc(Cl)c2)cn1`, for which the growth is 85.6%.

In the case of `COc1ccc(-c2cc(-c3ccccc3)nc(SCCCC(=O)NO)n2)cc1OC`, the growth was 6.56% (active).

`CCC(C)/C(=C\C#N)NCCCN/C(=C/C#N)C(C)CC` (stereo not drawn): the growth is 103%.

As for `CC1=C(C#N)C(=O)NC(C)C1` (stereo not drawn), the growth was 105%.

For `COc1cccc(/C=C2\Oc3cc(OCCCN4CCCC4)ccc3C2=O)c1OC`, the growth was 97.2%.

Consider `COc1cc(C2C3=C(COC3=O)Nc3cc4c(cc32)CCC4)cc2c1OCO2` (stereo not drawn), for which the growth was 20.8%.

Consider `CCN(CC)c1ccc(/C=C2\Oc3ccc(O)c(I)c3C2=O)cc1`, for which the growth was 65.8%.

Take `C=C(C)[C@@H]1CC[C@]2(C(=O)O)CC[C@]3(C)[C@H](CC[C@@H]4[C@@]5(C)C[C@@H](CC#Cc6ccc(C(F)(F)F)cc6)[C@H](O)C(C)(C)[C@@H]5CC[C@]43C)[C@@H]12`: the growth is -10% (active).

On to `COc1ccc2c(c1)[nH]c(=O)c1c3cccc(F)c3cn21`, for which the growth was 27.7%.

With `CCOC(=O)C1=C(C)NC(C)=C(C(=O)OCC)C1(C)C`, the growth is 98.8%.

For `COc1cccc(/C=C/C(=O)Nc2cc(OC)c3c(c2)OCO3)c1`, the growth was 83.5%.

For the compound `COc1cccc(-c2nc3sccn3c2-c2ccnc(NCCCNS(=O)(=O)c3ccc(F)cc3)c2)c1`, the growth is 57.4%.

Regarding `COc1ccc(S(=O)(=O)Nc2cc(/C=C\c3cc(OC)c(OC)c(OC)c3)cc(OC)c2OC)cc1`, the growth was 21%.

Regarding `Cc1ccc(C(=O)NCCCNc2nccc(-n3ccc4cccnc43)n2)cc1`, the growth is 104%.

Consider `N/C(=N\C(N)=N\c1nc2ccccc2s1)c1ccncc1`, for which the growth was 55.7%.

Turning to `COC(=O)c1nc(-c2ccccc2)oc1S(=O)(=O)N1CCN(c2cccc(Cl)c2)CC1`, the growth is 73.5%.

As for `CCCCCCCCC(C)OC(=O)c1nn(C(C)=O)c2ccccc12` (stereo not drawn), the growth was 99.7%.

Turning to `Cc1ccc(N2CCN(C(C)C(N)=O)CC2)cc1` (stereo not drawn), the growth is 102%.

On to `COc1ccc(S(=O)(=O)NCCCNc2nccc(-c3c(-c4cccc([N+](=O)[O-])c4)nc4sccn34)n2)cc1`, for which the growth was 59.5%.

`COc1ccc(-n2c(=S)sc3c(Cl)nc(C)nc32)c(OC)c1`: the growth was -14.9% (active).

Take `N[C@@H]1CCN(C(=O)c2cc3cc(Cl)c(F)c(F)c3[nH]2)C1`: the growth was 79.6%.

For `C=C[C@@H]1C[C@@H]2Cc3cc(F)ccc3N1O2`, the growth is 112%.

`CCCCN(CCCC)C(=O)CC`: the growth is 114%.

For `CC12CCC3C4(C)COC(c5ccco5)OC4CCC3(C)C1CC(C1=CCOC1=O)O2` (stereo not drawn), the growth is 90.2%.

Consider `CCCCN(CCCC)C(=N)c1ccnc2ccccc12`, for which the growth is 119%.

In the case of `C=C1C(=O)O[C@H]2[C@H]1CC/C(Cn1cc(CNC(=O)c3cc4ccccc4[nH]3)nn1)=C\CC[C@@]1(C)O[C@@H]21`, the growth is 60.9%.

As to `NC(=O)CCCN1C/C(=C\c2ccccc2)C(=O)c2ccccc21`, the growth was 100%.

Consider `COc1cc(/C=C/C(=O)N2CCN(C(=O)/C=C/c3cc(OC)c(OC)c(OC)c3)CC2)cc(OC)c1OC`, for which the growth was 82.7%.

Regarding `COc1ccc(Nc2ncccc2C(=O)NCc2cn(Cc3cccc(Oc4ccccc4)c3)nn2)cc1`, the growth is 52%.

Regarding `c1ccc(-c2nnc(-c3ccccn3)s2)nc1`, the growth was 95.1%.

Regarding `C=C1CCC2C(C)(CO)C(O)CCC2(C)C1CC(NCc1ccccc1)C1=CCOC1=O` (stereo not drawn), the growth was 99.6%.

`CCCCCCCCCCCC(=O)NCCC[N+](C)(C)CC(=O)[O-]`: the growth was 90.5%.

On to `CC(C)CSc1nc(NN)c(C#N)c(-c2ccc(F)cc2)n1`, for which the growth is 86.8%.

For the compound `O=c1[nH]c(-c2ccccc2)nc(CN2CCCCC2)c1O`, the growth was 102%.

For `Cc1ccc(S(=O)(=O)Nc2c(Br)cc(Br)cc2C(N)=O)cc1`, the growth was 103%.

For the compound `Nc1nc(-c2ccccc2)c(CCCOc2ccc(NC(=O)CBr)cc2)c(=O)[nH]1`, the growth was 87.4%.

Turning to `Nc1cccc(-c2nc3sccn3c2-c2ccnc(NCCNS(=O)(=O)c3ccc(C(F)(F)F)cc3)n2)c1`, the growth is 46%.

On to `Cc1ccc(-c2nc(C#N)c(S(=O)(=O)n3nc(-c4ccccc4)cc3N)o2)cc1`, for which the growth was 89%.

The record behind these values is PubChem BioAssay (NCI).
